# Measurements from the supplement of paper PMC7057948, “A genome-wide approach for identification and characterisation of metabolite-inducible systems” (Nature Communications, 2020).
# Assays:
# Conditions in all cases: inducer concentration 5 mM; 6 h; Cupriavidus necator H16; minimal medium + 0.4% gluconate
# [1] = system: AcoR/P_H16_RS19445 acetoin biosensor (pEH052); test: relative induction of RFP reporter vs primary effector; higher = stronger activation
# Procedure: (§1)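 Orthogonality screen of 21 primary inducers against 21 transcription factor/inducible promoter–mRFP biosensors in C. necator H16 in minimal medium, robotic 96-well format, 5 mM inducer, 30 °C. OD-normalised RFP fluorescence was read 6 h later and expressed as relative induction (%) = 100 × (FL compound − FL uninduced)/(FL primary inducer − FL uninduced); mean of n=4. Cognate pairs (100% by definition) omitted.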
# [2] = system: AraC/P_araBAD L-arabinose biosensor (pEH176); test: as above
# Procedure: as §1
# [3] = system: BadR/P_H16_RS27200 cyclohexanecarboxylate biosensor (pEH159); test: as above
# Procedure: as §1
# [4] = system: BenM/P_H16_RS09790 benzoate biosensor (pEH148); test: as above
# Procedure: as §1
# [5] = system: FdsR/P_H16_RS03165 formate biosensor (pEH134); test: as above
# Procedure: as §1
# [6] = system: GabR/P_H16_RS23655 GABA biosensor (pEH256); test: as above
# Procedure: as §1
# [7] = system: HpdA/P_H16_RS24175 L-tyrosine biosensor (pEH158); test: as above
# Procedure: as §1
# [8] = system: OapR/P_H16_RS01330 beta-alanine biosensor (pEH147); test: as above
# Procedure: as §1
# [9] = system: PcaQ/P_H16_RS30145 3,4-dihydroxybenzoate biosensor (pEH161); test: as above
# Procedure: as §1
# [10] = system: PhgR/P_H16_RS05530 phenylglyoxylate biosensor (pEH155); test: as above
# Procedure: as §1
# [11] = system: SauR/P_H16_RS13695 sulfonatoacetate biosensor (pEH157); test: as above
# Procedure: as §1
# [12] = system: TtdR/P_H16_RS10665 tartrate biosensor (pEH083); test: as above
# Procedure: as §1
# [13] = system: XdhR/P_H16_RS05055 xanthine biosensor (pEH154); test: as above
# Procedure: as §1
# [14] = system: heterologous L-rhamnose-inducible system; test: as above
# Procedure: as §1
# [15] = system: heterologous acrylate-inducible system; test: as above
# Procedure: as §1
# [16] = system: heterologous cumate-inducible system; test: as above
# Procedure: as §1
# [17] = system: heterologous itaconate-inducible system; test: as above
# Procedure: as §1
# [18] = system: NahR/P_H16_RS08125 salicylate biosensor (pEH042); test: as above
# Procedure: as §1
# [19] = system: AcoR/P_H16_RS19445 acetoin biosensor (pEH052); test: relative induction of RFP reporter vs primary effector (background-corrected); higher = stronger activation of the biosensor
# Procedure: (§2)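 C. necator H16 strains, each carrying one of 21 transcription factor/inducible promoter–mRFP biosensor plasmids, were grown in minimal medium in 96-well plates (robotic platform). Each was exposed to 46 structurally or metabolically related compounds at 5 mM at 30 °C. OD-normalised RFP fluorescence was read 6 h later and expressed as relative induction (%) = 100 × (FL compound − FL uninduced)/(FL primary inducer − FL uninduced); mean of n=4.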
# [20] = system: AraC/P_araBAD L-arabinose biosensor (pEH176); test: as above
# Procedure: as §2
# [21] = system: BenM/P_H16_RS09790 benzoate biosensor (pEH148); test: as above
# Procedure: as §2
# [22] = system: FdsR/P_H16_RS03165 formate biosensor (pEH134); test: as above
# Procedure: as §2
# [23] = system: GabR/P_H16_RS23655 GABA biosensor (pEH256); test: as above
# Procedure: as §2
# [24] = system: HpdR/P_H16_RS18295 3-hydroxypropanoate biosensor (pEH010); test: as above
# Procedure: as §2
# [25] = system: KynR/P_H16_RS14030 L-kynurenine biosensor (pEH136); test: as above
# Procedure: as §2
# [26] = system: NahR/P_H16_RS08125 salicylate biosensor (pEH042); test: as above
# Procedure: as §2
# [27] = system: OapR/P_H16_RS01330 beta-alanine biosensor (pEH147); test: as above
# Procedure: as §2
# [28] = system: PcaQ/P_H16_RS30145 3,4-dihydroxybenzoate biosensor (pEH161); test: as above
# Procedure: as §2
# [29] = system: PhgR/P_H16_RS05530 phenylglyoxylate biosensor (pEH155); test: as above
# Procedure: as §2
# [30] = system: PhhR/P_H16_RS18365 L-phenylalanine biosensor (pEH137); test: as above
# Procedure: as §2
# [31] = system: SauR/P_H16_RS13695 sulfonatoacetate biosensor (pEH157); test: as above
# Procedure: as §2
# [32] = system: TtdR/P_H16_RS10665 tartrate biosensor (pEH083); test: as above
# Procedure: as §2
# [33] = system: XdhR/P_H16_RS05055 xanthine biosensor (pEH154); test: as above
# Procedure: as §2
# [34] = system: heterologous inducible system pEH002 (rhamnose/acrylate/cumate/itaconate set); test: as above
# Procedure: as §2
# [35] = system: heterologous inducible system pEH020 (rhamnose/acrylate/cumate/itaconate set); test: as above
# Procedure: as §2
# [36] = system: heterologous inducible system pEH040 (rhamnose/acrylate/cumate/itaconate set); test: as above
# Procedure: as §2
# [37] = system: heterologous inducible system pEH086 (rhamnose/acrylate/cumate/itaconate set); test: as above
# Procedure: as §2
# 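Wherever relative induction of RFP reporter vs primary effector (background-corrected) is given: RFP excited at 585 nm with emission read at 620 nm, culture medium blanks subtracted from fluorescence and absorbance prior to normalisation.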
structure (smiles),measurement,setting,value
O=C(O)c1ccccc1O [salicylate],relative induction of RFP reporter,[1],-1.02%
same,relative induction of RFP reporter,[2],-0.0255%
same,relative induction of RFP reporter,[3],-0.169%
same,relative induction of RFP reporter,[4],1.72%
same,relative induction of RFP reporter,[5],-11.3%
same,relative induction of RFP reporter,[6],1.28%
same,relative induction of RFP reporter,[7],-0.0712%
same,relative induction of RFP reporter,[8],-0.51%
same,relative induction of RFP reporter,[9],-0.391%
same,relative induction of RFP reporter,[10],-0.369%
same,relative induction of RFP reporter,[11],0.0177%
same,relative induction of RFP reporter,[12],-0.317%
same,relative induction of RFP reporter,[13],-0.278%
same,relative induction of RFP reporter,[14],0.019%
same,relative induction of RFP reporter,[15],-1.06%
same,relative induction of RFP reporter,[16],0.792%
same,relative induction of RFP reporter,[17],-0.0867%
O=C(O)CS(=O)(=O)O [sulfonatoacetate],relative induction of RFP reporter,[1],0.846%
same,relative induction of RFP reporter,[2],0.0162%
same,relative induction of RFP reporter,[3],-0.423%
same,relative induction of RFP reporter,[4],-0.0067%
same,relative induction of RFP reporter,[5],-4.35%
same,relative induction of RFP reporter,[6],-1.11%
same,relative induction of RFP reporter,[7],-0.143%
same,relative induction of RFP reporter,[18],-0.0115%
same,relative induction of RFP reporter,[8],-0.372%
same,relative induction of RFP reporter,[9],-0.165%
same,relative induction of RFP reporter,[10],-0.406%
same,relative induction of RFP reporter,[12],0.749%
same,relative induction of RFP reporter,[13],-0.434%
same,relative induction of RFP reporter,[14],0.0242%
same,relative induction of RFP reporter,[15],-0.561%
same,relative induction of RFP reporter,[16],0.916%
same,relative induction of RFP reporter,[17],0.693%
O=C(O)C(O)C(O)C(=O)O (configuration not stated) [tartrate],relative induction of RFP reporter,[1],0.491%
same,relative induction of RFP reporter,[2],-0.00769%
same,relative induction of RFP reporter,[3],-0.687%
same,relative induction of RFP reporter,[4],0.00705%
same,relative induction of RFP reporter,[5],-1.89%
same,relative induction of RFP reporter,[6],0.312%
same,relative induction of RFP reporter,[7],-0.0207%
same,relative induction of RFP reporter,[18],0.0221%
same,relative induction of RFP reporter,[8],-0.132%
same,relative induction of RFP reporter,[9],0.0285%
same,relative induction of RFP reporter,[10],-0.242%
same,relative induction of RFP reporter,[11],0.033%
same,relative induction of RFP reporter,[13],-0.458%
same,relative induction of RFP reporter,[14],0.0177%
same,relative induction of RFP reporter,[15],-0.36%
same,relative induction of RFP reporter,[16],-0.8%
same,relative induction of RFP reporter,[17],0.359%
NCCC(=O)O [β-alanine],relative induction of RFP reporter,[1],-2.32%
same,relative induction of RFP reporter,[2],-0.0067%
same,relative induction of RFP reporter,[3],-0.428%
same,relative induction of RFP reporter,[4],-0.0408%
same,relative induction of RFP reporter,[5],-3.65%
same,relative induction of RFP reporter,[6],-1.1%
same,relative induction of RFP reporter,[7],-0.165%
same,relative induction of RFP reporter,[18],0.0063%
same,relative induction of RFP reporter,[9],-0.208%
same,relative induction of RFP reporter,[10],-0.344%
same,relative induction of RFP reporter,[11],-0.0116%
same,relative induction of RFP reporter,[12],0.268%
same,relative induction of RFP reporter,[13],-0.793%
same,relative induction of RFP reporter,[14],0.0016%
same,relative induction of RFP reporter,[15],-2.33%
same,relative induction of RFP reporter,[16],-1.44%
same,relative induction of RFP reporter,[17],-0.489%
NCCS(=O)(=O)O [taurine],relative induction of RFP reporter,[19],-0.255%
same,relative induction of RFP reporter,[20],-0.0412%
same,relative induction of RFP reporter,[21],-0.0223%
same,relative induction of RFP reporter,[22],-0.473%
same,relative induction of RFP reporter,[23],-1.59%
same,relative induction of RFP reporter,[24],-0.142%
same,relative induction of RFP reporter,[25],-0.215%
same,relative induction of RFP reporter,[26],0.0156%
same,relative induction of RFP reporter,[27],0.934%
same,relative induction of RFP reporter,[28],3.14%
same,relative induction of RFP reporter,[29],-0.395%
same,relative induction of RFP reporter,[30],-0.387%
same,relative induction of RFP reporter,[31],2.29%
same,relative induction of RFP reporter,[32],0.0679%
same,relative induction of RFP reporter,[33],-0.494%
same,relative induction of RFP reporter,[34],0.00496%
same,relative induction of RFP reporter,[35],-0.468%
same,relative induction of RFP reporter,[36],-0.555%
same,relative induction of RFP reporter,[37],0.38%
